A selection: hits, their analogues and other compounds. The true share with any hit is near 0.87%.
TDP1 block: TDP1 (human) enzyme inhibition; recombinant TDP1, AlphaScreen DNA substrate cleavage; Potency, µM (series often up to 130 µM), most hits filed as inhibitors; actives 0.28% (n = 350,000); AID 485290; note: nearly all actives have a fitted effect of over 40% in size
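Recombinant human Tdp1 (E. coli-expressed, 1 nM final) preincubated with compounds 15 min at room temperature, then 5'-biotin/3'-phosphotyrosine-FITC DNA substrate (15 nM final) added for 5 min. AlphaScreen beads (10 ug/ml final) added 10 min; cleavage lowers signal.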
RECQ1 inh-1: inhibitors of human RECQ1 DNA helicase. actives 0.54% (n = 240,000). RECQ1 DNA unwinding, red fluorescence kinetic read. P46063. Potency, µM (titrated, usually from 57.3 µM), actives largely listed as inhibitors; note: nearly all actives have a fitted effect of over 30% in size
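50 nM RECQ1T1 preincubated 15 min with compound in Tris pH 8.0 buffer with MgCl2, DTT, Tween-20 and 2.5 ug/ml poly(dI-dC); started with 200 nM TAMRA/BHQ-2 forked duplex and 2 mM ATP. Unwinding read as fluorescence (525/598 nm), two reads 2 h apart.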
GCN5L2 inh: inhibitors of human GCN5L2 histone acetyltransferase; Q92830; GCN5L2 HAT assay, ThioGlo1 CoA-SH fluorescence; Potency, µM (series often up to 58.9 µM), hits mostly inhibitors; actives 0.21% (n = 390,000)
Target sequence (Q92830 whole entry, looked up): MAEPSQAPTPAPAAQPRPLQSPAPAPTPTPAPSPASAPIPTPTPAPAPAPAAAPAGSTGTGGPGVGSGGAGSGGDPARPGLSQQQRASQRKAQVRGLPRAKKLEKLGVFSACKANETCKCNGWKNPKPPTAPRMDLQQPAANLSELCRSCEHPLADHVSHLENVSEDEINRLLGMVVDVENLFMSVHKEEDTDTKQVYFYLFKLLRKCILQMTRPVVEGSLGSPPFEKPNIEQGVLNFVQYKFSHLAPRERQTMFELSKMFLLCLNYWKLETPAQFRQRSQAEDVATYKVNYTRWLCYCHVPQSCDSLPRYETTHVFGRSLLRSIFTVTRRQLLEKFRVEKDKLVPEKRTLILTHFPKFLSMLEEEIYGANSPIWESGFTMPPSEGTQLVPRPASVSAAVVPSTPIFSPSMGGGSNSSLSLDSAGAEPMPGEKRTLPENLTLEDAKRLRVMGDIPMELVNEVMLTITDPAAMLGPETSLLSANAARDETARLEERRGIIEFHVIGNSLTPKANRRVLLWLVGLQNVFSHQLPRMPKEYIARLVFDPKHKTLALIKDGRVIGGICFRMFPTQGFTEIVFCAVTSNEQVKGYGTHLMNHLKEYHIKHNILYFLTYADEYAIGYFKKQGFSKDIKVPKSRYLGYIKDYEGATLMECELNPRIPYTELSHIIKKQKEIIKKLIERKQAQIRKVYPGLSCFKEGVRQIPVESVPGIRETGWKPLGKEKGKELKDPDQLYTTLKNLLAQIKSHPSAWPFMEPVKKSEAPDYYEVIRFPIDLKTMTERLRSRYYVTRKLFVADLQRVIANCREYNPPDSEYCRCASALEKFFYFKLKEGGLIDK
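Enzyme at 20nM final was mixed with library compounds for 15 min at room temperature. Peptide H3(1-25) at 75uM, acetyl-CoA at 70uM and ThioGlo1 at 50uM were then added. Plates were read immediately and after 20 min (Ex340nm/Em540nm).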
APEX1 inh: inhibitors of human APE1 endonuclease; actives 0.35% (n = 350,000); AID 2517; recombinant APE1, TAMRA/BHQ-2 abasic DNA cleavage fluorescence; Potency, µM (titrated, usually from 65.8 µM), actives largely listed as inhibitors; note: nearly all actives have a fitted effect of over 55% in size
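Activity was derived from the fluorescence gain between first and third kinetic reads (60 s intervals, ex 525/em 598 nm) after 50 nM THF-abasic TAMRA/BHQ-2 duplex was added to 0.75 nM APE1 preincubated 15 min with compound.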
BLM helicase inh: Bloom syndrome helicase (human) inhibition; P54132; AID 2528; actives 0.2% (n = 350,000); recombinant BLM DNA unwinding, fluorescence dequenching; Potency, µM (top dose mostly 56.1 µM), usual class: inhibitors; note: nearly all actives have a fitted effect of over 35% in size
RECQ1 inh conf: confirmation of human RECQ1 helicase inhibitors | shares compounds with RECQ1 inh-1 | RECQ1 helicase DNA unwinding, fluorescence | Potency, µM (titrated, usually from 229 µM), actives largely listed as inhibitors | actives 28% (n = 610); note: nearly all actives have a fitted effect of over 45% in size
RECQ1 ADP FP: displaces ADP in a fluorescence polarization counter-screen for RECQ1 hits; Potency, µM (doses to about 228 µM), hits mostly inhibitors; ADP fluorescence polarization displacement counterscreen; shares compounds with RECQ1 inh-1; actives 27% (n = 530); note: nearly all actives have a fitted effect of over 45% in size
RECQ1 inh-2: blocks human RECQ1 DNA unwinding | shares compounds with RECQ1 inh-1 | recombinant RECQ1 DNA unwinding, red fluorescence | Potency, µM (titrated, usually from 119 µM), actives largely listed as inhibitors | actives 15% (n = 1,100) | AID 504841; note: nearly all actives have a fitted effect of over 50% in size
A number is an active result; [ ] = another dose, or the depositor's remark. Calls come from the whole dose curve; as a rule, active = well fitted curve in the direction sought with a large enough effect; inconclusive = small, poorly fitted or top-dose-only effect, or another doubt; inactive = no such curve, though single readings can be large; an effect the other way counts as inactive or inconclusive.

Results for O=C(O)CCC(=O)Nc1nc2nc(-c3ccccc3)cc(-c3ccccc3)n2n1 ?
TDP1 block: inactive; RECQ1 inh-1: inactive; GCN5L2 inh: inactive; APEX1 inh: inactive; BLM helicase inh: inactive; RECQ1 inh conf: 35µM; RECQ1 ADP FP: inconclusive

How did O=C(Nc1ccc(S(=O)(=O)Nc2nccs2)cc1)c1cccc(F)c1 do in these assays?
GCN5L2 inh: inactive; APEX1 inh: inactive; BLM helicase inh: inactive

How did O=C(c1ccncc1)N1CCN(C2CCCCC2)CC1 do in these assays?
TDP1 block: inactive; RECQ1 inh-1: inactive; GCN5L2 inh: inactive; APEX1 inh: inactive; BLM helicase inh: inactive

How did C=CCn1c(O)c(N=NC(=O)CNC(=O)/C=C/c2ccco2)c2ccccc21 do in these assays?
TDP1 block: inconclusive; RECQ1 inh-1: inconclusive; GCN5L2 inh: inactive; APEX1 inh: inconclusive; BLM helicase inh: inconclusive; RECQ1 inh-2: inconclusive

How did CCNc1ncc2nc(-c3cccs3)c(=O)n(CCc3ccccc3)c2n1 do in these assays?
RECQ1 inh-1: 28.2µM; GCN5L2 inh: inactive; APEX1 inh: inactive; BLM helicase inh: inactive; RECQ1 inh-2: 79.4µM

What do the screens show for `CCCCCCCOC1(c2ccccc2)OC(=O)c2ccccc21` (configuration not stated)?
TDP1 block: inactive; RECQ1 inh-1: inactive; GCN5L2 inh: inactive; APEX1 inh: inactive; BLM helicase inh: inactive

What do the screens show for `Cc1nc2nc(-c3ccccc3)cc(=O)n2[nH]1`?
TDP1 block: inactive; RECQ1 inh-1: inactive; GCN5L2 inh: inactive; APEX1 inh: inactive; BLM helicase inh: inactive

What do the screens show for `CC(C)NC(=O)c1cnc2sc(N3CCCCCC3)nn2c1=O`?
TDP1 block: inactive; GCN5L2 inh: inactive; BLM helicase inh: inactive

What do the screens show for `Cc1ccnc2nc(C(=O)OCC(=O)c3ccc(NC(=O)CC(C)C)cc3)nn12`?
TDP1 block: inactive; GCN5L2 inh: inactive; APEX1 inh: inactive

What do the screens show for `COc1ccc(C2Nc3ccccc3C(=O)N2Cc2cccc(C(F)(F)F)c2)cc1COc1ccc(NC(C)=O)cc1` (configuration not stated)?
TDP1 block: inactive

How did O=C(CSc1nnc(-c2ccccc2)o1)c1nnc(-c2ccccc2)o1 do in these assays?
TDP1 block: inactive; RECQ1 inh-1: inconclusive; GCN5L2 inh: inactive; APEX1 inh: inactive; BLM helicase inh: inactive; RECQ1 inh-2: inactive

Results for CC1(C)CC2CC(C)(CN2S(=O)(=O)c2ccc(C(=O)Nc3cccc(S(=O)(=O)N4CCOCC4)c3)cc2)C1 (configuration not stated) ?
TDP1 block: inactive; RECQ1 inh-1: inactive; GCN5L2 inh: inactive; APEX1 inh: inactive; BLM helicase inh: inactive; RECQ1 inh conf: inactive; RECQ1 ADP FP: inactive

What do the screens show for `CSc1nnc(-c2ccco2)c(-c2ccco2)n1`?
RECQ1 inh-1: inconclusive; GCN5L2 inh: inconclusive; APEX1 inh: inconclusive; BLM helicase inh: inconclusive; RECQ1 inh-2: inactive

What do the screens show for `CS(=O)(=O)c1ccc(-c2csc(N3CCC(C(N)=O)CC3)n2)cc1`?
APEX1 inh: inactive

What do the screens show for `CCC(C(=O)Nc1ccccc1OC)n1c(C(=O)OC)cc2ccsc21` (configuration not stated)?
TDP1 block: inactive; RECQ1 inh-1: 1.4µM; GCN5L2 inh: inactive; APEX1 inh: inactive; BLM helicase inh: inactive; RECQ1 inh conf: inconclusive; RECQ1 ADP FP: inactive; RECQ1 inh-2: inactive

How did O=C(NC(=S)Nc1ccccc1C(=O)O)c1ccc2ccccc2c1 do in these assays?
TDP1 block: inactive; RECQ1 inh-1: inactive; GCN5L2 inh: inconclusive; APEX1 inh: inactive; BLM helicase inh: inactive

Results for COc1c(O)cc2c(c1O)[C@@H]1O[C@H](CO)[C@@H](O)[C@H](O)[C@H]1OC2=O ?
GCN5L2 inh: inactive; APEX1 inh: inactive; BLM helicase inh: inactive

How did O=C(CNC(=O)c1ccc(Br)o1)NCc1cccc(Cl)c1 do in these assays?
TDP1 block: inactive; GCN5L2 inh: inactive; APEX1 inh: inactive; BLM helicase inh: inactive

Results for O=C(CN1C=NS(=O)(=O)c2ccccc21)Nc1ccc(Br)cc1 ?
TDP1 block: inactive; GCN5L2 inh: inactive; BLM helicase inh: inactive

How did O=C(NC1CCC(O)CC1)c1cc(-c2ccco2)nc2ccccc12 (configuration not stated) do in these assays?
RECQ1 inh-1: 22µM; GCN5L2 inh: inactive; APEX1 inh: inconclusive; BLM helicase inh: inactive; RECQ1 inh-2: inconclusive

What do the screens show for `O=C(c1ccccc1O)N(Cc1cccs1)Cc1cccs1`?
TDP1 block: inactive

What do the screens show for `COc1ccc2ccccc2c1-c1c(OC)ccc2ccccc12`?
TDP1 block: inactive; RECQ1 inh-1: inactive; APEX1 inh: inactive; BLM helicase inh: inactive

What do the screens show for `Cc1nn2c(COc3ccc(NC(=O)C(C)C)cc3)nnc2c2ccccc12`?
TDP1 block: inactive; RECQ1 inh-1: inconclusive; GCN5L2 inh: inactive; APEX1 inh: inactive; BLM helicase inh: inactive; RECQ1 inh-2: inactive

What do the screens show for `CCOc1ccc2nc(SCC(=O)N3c4ccccc4Sc4ccccc43)sc2c1`?
TDP1 block: inactive; RECQ1 inh-1: inactive; GCN5L2 inh: inactive; APEX1 inh: inactive; BLM helicase inh: inactive; RECQ1 inh conf: inactive; RECQ1 ADP FP: inactive

How did Cc1ccc2nc3c(c(C(=O)O)c2c1)CCC3 do in these assays?
TDP1 block: inactive; RECQ1 inh-1: inactive; GCN5L2 inh: inactive; APEX1 inh: inconclusive; BLM helicase inh: inactive

What do the screens show for `O=C(C1COc2ccccc2O1)N1CCc2ccccc21` (configuration not stated)?
RECQ1 inh-1: inconclusive; GCN5L2 inh: inactive; APEX1 inh: inconclusive; BLM helicase inh: inactive; RECQ1 inh-2: 12.6µM
